About 83,000 compounds went through this panel and 20% of them were active in at least one assay; those are over-represented in the sample as a whole.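 Cell lines were cultured in 96-well plates, exposed to a single compound concentration, and assessed for percent growth 48 hours later.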 Activity calls are given as the source filed them. How the source made its calls: active means growth percent below 10; inactive means the rest.
How the values were obtained:
Assay in all cases: NCI-60 one-dose screen, 48 h (100 = growth as untreated, 0 = no growth, -100 = all killed)
Details in all cases: 10 µM unless noted
[1] = test system: NCI-H23 lung
[2] = test system: NCI-H226 lung
[3] = test system: NCI-H322M lung
[4] = test system: HOP-62 NSCLC
[5] = test system: NCI-H460 lung
[6] = test system: HOP-92 NSCLC
[7] = test system: NCI-H522 lung
[8] = test system: A549/ATCC NSCLC
[9] = test system: 786-0 renal

Measured: growth

Cl.Fc1c[c-]c(-c2ccccn2)c(F)c1.[Pt].c1ccc(P(c2ccccc2)C([PH+](c2ccccc2)c2ccccc2)[PH+](c2ccccc2)c2ccccc2)cc1
active: [1] 5.53% | [5] 7.55% | [6] -12.9%
inactive: [2] 12.5% | [3] 20.8% | [4] 25.9% | [7] 12% | [8] 15.4% | [9] 22.5%

Cc1cc(N2CCCCC2)nc(N(CCNc2ccnc3cc(Cl)ccc23)Cc2ccccn2)n1
inactive: [1] 53.7% | [2] 63.5% | [3] 68.8% | [4] 55.6% | [5] 41.5% | [6] 30.6% | [7] 56.3% | [8] 53.9% | [9] 45.3%

Cc1ccc(S(=O)(=O)Nc2sccc2-c2nc(-c3ccccc3)no2)cc1
inactive: [1] 87.5% | [2] 87.9% | [3] 82.1% | [4] 77.8% | [5] 92.3% | [6] 88.8% | [7] 81.2% | [8] 90.3% | [9] 94.5%

CC(C)(C)CC(C)(C)Nc1c(-c2ccc(-c3ccccc3)cc2)nc2cnccn12
inactive: [1] 91.5% | [2] 87.4% | [3] 81.5% | [4] 79.9% | [5] 80% | [6] 93.3% | [7] 37.5% | [8] 56.4% | [9] 80.6%

C=C(C=O)C1CCC2(C(=O)O)CCC3(C)C(CCC4C5(C)CCC(O)C(C)(C)C5CCC43C)C12 (stereo unspecified)
active: [1] -52.1% | [2] 5.95% | [5] -12.8% | [9] -37.3%
inactive: [3] 31.3% | [4] 14.8% | [6] 67.1% | [7] 24.2% | [8] 34.1%

CCOC(=O)C1=C(C)NC(SCc2nnc(-c3ccc(Cl)cc3)o2)=NC1c1ccc(Cl)cc1Cl (stereo unspecified)
inactive: [1] 66% | [2] 79% | [3] 78.9% | [4] 82.5% | [5] 59.2% | [6] 26.4% | [7] 50.2% | [8] 53.5% | [9] 65.2%

N#Cc1c(NC(=O)c2ccc(Br)cc2)sc2c1CCCC2
inactive: [1] 65% | [2] 44.2% | [3] 52.1% | [4] 46.4% | [5] 14.3% | [6] 81.5% | [7] 22.6% | [8] 53.6% | [9] 46.1%

Clc1ccc(-c2nc(NCCc3ccccc3)nc3c(NCCc4ccccc4)cnn23)cc1
inactive: [1] 50.8% | [2] 99.7% | [3] 73.7% | [4] 85.3% | [5] 16.3% | [6] 97.7% | [7] 63% | [9] 80%
active: [8] 9.98%

CCCCCOC(=O)c1cccc(NC(=O)CN(CC)CC)c1
inactive: [1] 102% | [2] 96.7% | [3] 97.6% | [4] 86.8% | [5] 111% | [6] 75.6% | [7] 62% | [8] 95.7% | [9] 81.2%

CCCCCCNc1cc(C)nc2ccc(OC)cc12
inactive: [1] 52.7% | [2] 61.5% | [3] 67.2% | [4] 73.1% | [5] 61.6% | [6] 39.3% | [7] 63.9% | [8] 64.3% | [9] 68.9%

COc1ccc(-c2cc(-c3cc(OC)ccc3O)[nH]c(=O)c2C#N)cc1
inactive: [1] 59.1% | [2] 73.8% | [3] 94.5% | [4] 53.2% | [5] 41.6% | [6] 31.6% | [7] 15.4% | [8] 79.9% | [9] 57.3%

Oc1ccccc1-c1nc2ccccn2c1NCCN1CCOCC1
inactive: [1] 100% | [2] 101% | [3] 91.7% | [4] 76.8% | [5] 99.2% | [6] 85.2% | [7] 84% | [8] 91.9% | [9] 92.4%

c1ccc(-c2oc3ccccc3c2-c2ccccc2)cc1
inactive: [1] 90.2% | [2] 88.3% | [3] 95.8% | [4] 105% | [5] 99.8% | [6] 89.5% | [7] 83% | [8] 97.2% | [9] 98.8%

N=C(N)c1ccc(-c2ccc(/C=C/c3ccccc3)s2)cc1
active: [3] 1% | [5] -60.1% | [9] -38.3%
inactive: [1] 55.2% | [2] 84.7% | [4] 33.3% | [6] 34.7% | [7] 20% | [8] 12.7%

COc1cc(C2C=C(c3cccc(NC(C)=O)c3)Nc3ncnn32)cc(OC)c1OC (stereo unspecified)
inactive: [1] 29.8% | [2] 43.5% | [3] 37% | [4] 62.6% | [5] 14.6% | [6] 68.9% | [8] 45.5% | [9] 50.1%
active: [7] -3.09%

CCn1c(Sc2nnc(Nc3ccccc3)s2)nc2c1c(=O)n(C)c(=O)n2C
inactive: [1] 88.2% | [2] 102% | [3] 91.4% | [4] 93.5% | [5] 106% | [6] 61.5% | [7] 114% | [8] 99.9% | [9] 93.2%

CCCCCCCCCCCCCCCCCC1=NCCN1C(=O)OCCO
inactive: [1] 76.9% | [2] 78.5% | [3] 51.1% | [4] 52.6% | [6] 56.5% | [7] 11.1% | [9] 87.2%
active: [5] 7.14% | [8] -72.4%

CCOC(=O)C(=CNc1ccccc1[N+](=O)[O-])C(=O)OCC
inactive: [1] 99% | [2] 88.1% | [3] 96.3% | [4] 107% | [5] 105% | [6] 80.6% | [7] 89.5% | [8] 88.5% | [9] 97.2%

N=C(N)c1ccc(-c2ccc(-c3ccc(Cl)cn3)s2)cc1
inactive: [1] 67.8% | [2] 83.8% | [4] 56.3% | [6] 34.7% | [7] 48.7% | [8] 27.6% | [9] 52.9%
active: [3] 4.72% | [5] -46.5%

Cc1nn(-c2ccccc2)c2c1C(c1ccc([N+](=O)[O-])cc1)C(C#N)=C(N)O2 (stereo unspecified)
inactive: [1] 98.4% | [2] 99.3% | [3] 116% | [4] 94.3% | [5] 108% | [6] 91.7% | [7] 97.5% | [8] 102% | [9] 102%

O=C(CC12CC3CC(CC(C3)C1)C2)NCCOCCOCCOCCNC(=O)c1cc2c(o1)C(=O)c1ccccc1C2=O
inactive: [6] 27.6%
active: [1] -47.6% | [2] -73.6% | [3] -78.7% | [4] -49.7% | [5] -71.5% | [7] -45.6% | [8] -41.2% | [9] -5.36%

Cc1c2c(cn1Cc1ccccc1)CCc1cn[nH]c1-2
inactive: [1] 89.2% | [2] 101% | [3] 106% | [4] 89.1% | [5] 101% | [6] 70.1% | [7] 97.5% | [8] 99.3% | [9] 98.1%

C[C@H]1[C@H](C)CC[C@]2(C(=O)N3CCN(C)CC3)CC[C@]3(C)C(=CC[C@@H]4[C@@]5(C)C/C(=C/c6cccnc6)C(=O)C(C)(C)[C@@H]5CC[C@]43C)[C@H]12
active: [1] -51.2% | [2] -57.2% | [3] -52.8% | [4] -95.9% | [5] -65.1% | [6] -81.7% | [7] -79.3% | [8] -73.7% | [9] -85%

CN1CCN(C(=O)[C@]23CCC(C)(C)C[C@@H]2C2=CC[C@@H]4[C@@]5(C)Cc6c([nH]c7ccccc67)C(C)(C)[C@@H]5CC[C@@]4(C)[C@]2(C)CC3)CC1
inactive: [1] 93.3% | [2] 86.9% | [3] 88.6% | [4] 80% | [5] 75.8% | [6] 70.7% | [7] 78.2% | [8] 69.4% | [9] 74.4%

Cn1cc(Nc2nccc(-c3ccc(N4CCCC4)c(C#N)c3)n2)cn1
inactive: [1] 63.3% | [2] 78.9% | [3] 52% | [4] 25.5% | [6] 67% | [7] 22% | [8] 22.6% | [9] 42.7%
active: [5] 8.94%

CC(=O)Nc1cccc(C2=CC(c3ccc(C)cc3)n3ncnc3N2)c1 (stereo unspecified)
inactive: [1] 97.4% | [2] 92.7% | [3] 107% | [4] 101% | [5] 107% | [6] 77.7% | [7] 94.8% | [8] 108% | [9] 95%

CCNCCNc1cc(-c2ccc(C(=O)OC)cc2)c(C#N)c2nc3ccccc3n12
active: [5] 4.26%
inactive: [1] 66.6% | [2] 87.8% | [3] 43.7% | [4] 68.4% | [6] 71% | [7] 32.3% | [8] 11.9% | [9] 44.2%

N=C(N)c1ccc(-c2ccc(-c3ccc(Cl)c(Cl)c3)o2)nc1
active: [4] 5.09% | [5] -78.1% | [8] -35.2% | [9] -74.9%
inactive: [1] 65.5% | [2] 109% | [3] 42.4% | [6] 84.6% | [7] 78.2%

CC(C)OC(=O)OCOP(=O)(OCOC(=O)OC(C)C)C1CCCN(O)C1=O (stereo unspecified)
inactive: [1] 69.6% | [2] 56.1% | [3] 32.8% | [4] 13.3% | [5] 17% | [6] 41.7% | [8] 22.1% | [9] 17.6%
active: [7] -6.81%
